{"source": "PubChem BioAssay (NCI)", "note": "The panel holds about 79,000 compounds, 15% with a hit somewhere; the sample as a whole holds those more often. Unmarked numbers belong to inactive results. The source made the active and inactive calls. Cut-off read from the data, not from the text of the source: active = growth inhibition above about 70%; inactive = the rest.", "data": [{"assay": "NCI Yeast Anticancer Drug Screen. Data for the rad50 strain (AID 155);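 note: 0% = growth of vehicle-only cultures of the same strain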", "conditions": "S. cerevisiae rad50 strain growth inhibition; at 50.0 µM; hits give high values", "method": "Growth inhibition of yeast strains with defined genetic alterations is measured as a screen for potential anti-cancer activity. Selected strains with alterations in DNA damage repair or cell cycle control were exposed to compounds and growth inhibition was measured relative to vehicle treated controls. The strain used in this assay is rad50", "values": [{"compound": "CNC1=C(N2CC2)C(=O)C(NC)=C(N2CC2)C1=O", "growth inhibition": "7.7%"}, {"compound": "CN1CCC(O)(c2ccc(Br)cc2)C(C(=O)c2ccc(Br)cc2)C1", "note": "(stereo not given)", "growth inhibition": "96.1% (active)"}, {"compound": "COc1ccc2c(c1O)CN1CCc3cc4c(cc3C1C2)OCO4", "note": "(stereo not given)", "growth inhibition": "40.5%"}, {"compound": "Cc1ccc(NN=O)nc1", "growth inhibition": "-13.9%"}, {"compound": "O=C1NC(=O)C(Cc2cccc(OCc3ccccc3)c2)C(=O)N1", "growth inhibition": "20.1%"}, {"compound": "CC[O-].CC[O-].O=C([CH-]C(=O)c1ccccc1)c1ccccc1.O=C([CH-]C(=O)c1ccccc1)c1ccccc1.[Ti+4]", "growth inhibition": "34.3%"}, {"compound": "CCOC(=O)C12CCC(=O)C=C1CN(C)CC2", "note": "(stereo not given)", "growth inhibition": "-2.25%"}, {"compound": "C1C[OH+]CC[OH+]CC[OH+]CC[OH+]CC[OH+]1.[Cl-].[V]", "growth inhibition": "-13.2%"}, {"compound": "O=C1OC(Br)c2ccccc21", "note": "(stereo not given)", "growth inhibition": "-11.4%"}, {"compound": "CC1(c2ccccc2)CC12C(=O)NC(=O)NC2=O", "note": "(stereo not given)", "growth inhibition": "-69.1%"}, {"compound": "CN(C)C(=O)Oc1cc(O)cc([N+](=O)[O-])c1", "growth inhibition": "-5.45%"}, {"compound": "CC1=C(C)C(=O)O[C@@H]([C@](C)(O)[C@]2(O)CC[C@@]3(O)[C@@H]4C[C@H](O)[C@]5(O)[C@@H](O)C=CC(=O)[C@]5(C)[C@H]4CC[C@]23C)C1", "growth inhibition": "21.9%"}, {"compound": "S=P12OCCC(CO1)O2", "note": "(stereo not given)", "growth inhibition": "8.2%"}, {"compound": "NCc1c[nH]c2ccccc12", "growth inhibition": "-25.1%"}, {"compound": "[CH3][Sb]([CH3])([CH3])([I])[I]", "growth inhibition": "20.4%"}, {"compound": "O=C1OC(=O)C2CC3C(CC12)C1(Cl)C(Cl)=C(Cl)C3(Cl)C1(Cl)Cl", "note": "(stereo not given)", "growth inhibition": "-15.5%"}, {"compound": "O=S(OO)c1cc(Cl)c(O)c(Cl)c1", "note": "(stereo not given)", "growth inhibition": "3.5%"}, {"compound": "CCOP(=O)(OCC)/C(C#N)=C/c1ccccc1", "growth inhibition": "19.2%"}, {"compound": "O=C1NC(=O)C2(CCOCC2)C(=O)N1", "growth inhibition": "-5.15%"}, {"compound": "CCC[CH2][Sn]([Br])([c]1ccccc1)[c]1ccccc1", "growth inhibition": "99% (active)"}, {"compound": "O=C(O)C(O)(Cl)c1cccs1", "note": "(stereo not given)", "growth inhibition": "-0.5%"}, {"compound": "Cc1ccc(N2C(=O)C3C(C2=O)C2(Cl)C(Cl)=C(Cl)C3(Cl)C2(Cl)Cl)cc1Cl", "note": "(stereo not given)", "growth inhibition": "-1.25%"}, {"compound": "Nc1ccc([N+](=O)[O-])cc1N", "growth inhibition": "9.15%"}, {"compound": "CN1C2CCC1C(O)C(c1ccccc1)C2", "note": "(stereo not given)", "growth inhibition": "6.15%"}, {"compound": "O=C(O)CP(=S)(S)c1ccccc1", "note": "(stereo not given)", "growth inhibition": "-28.5%"}, {"compound": "C=C1C(=O)OC2CCN3CC=C(COC(=O)C(C)(O)C4(CO4)C1C)C23", "note": "(stereo not given)", "growth inhibition": "11.1%"}, {"compound": "Cc1ccc(C(O)(c2ccc(C)cc2)c2ccccn2)cc1", "growth inhibition": "-6.65%"}, {"compound": "Cn1cnc([N+](=O)[O-])c1[Se]c1nc(N)nc2nc[nH]c12", "growth inhibition": "-24.1%"}, {"compound": "[N-]=[N+]=C1C(=O)C2CC3CC1CC2C3", "note": "(stereo not given)", "growth inhibition": "-3.55%"}, {"compound": "OCCC[n+]1cccc2ccccc21", "growth inhibition": "-11.2%"}, {"compound": "Nc1cc([N+](=O)[O-])cc([N+](=O)[O-])c1", "growth inhibition": "-6.6%"}, {"compound": "CCOc1ccc(/C=C/c2cc(OC)c(OC)c(OC)c2)cc1", "growth inhibition": "-27.9%"}, {"compound": "CC1=CC(=Nc2ccc(N(CCCl)CCCl)cc2)C=CC1=O", "growth inhibition": "-6.1%"}, {"compound": "Cc1ccc(N=C2OP(=O)(Nc3ccc(C)cc3)Oc3ccccc32)cc1", "note": "(stereo not given)", "growth inhibition": "-11.3%"}, {"compound": "C/C(CC(C)(C)N1CC1)=N\\N", "growth inhibition": "-19.7%"}, {"compound": "C#CC1(OC(C)=O)CCC2C3CCC4=CC(=O)CCC4(C)C3CCC21C", "note": "(stereo not given)", "growth inhibition": "32%"}, {"compound": "Cc1cccc(Cl)c1OP(=O)(Oc1c(C)cccc1Cl)Oc1c(C)cccc1Cl", "growth inhibition": "-10.4%"}, {"compound": "CCCCCCCCCNP(=O)(OCc1ccccc1)N(CCCl)CCCl", "note": "(stereo not given)", "growth inhibition": "55.5%"}, {"compound": "NC(=O)NC(O)C(Cl)(Cl)Cl", "note": "(stereo not given)", "growth inhibition": "-12.1%"}, {"compound": "COc1cc2c(cc1O)CCN[C@H]2C", "growth inhibition": "-1.3%"}]}]}
